The list is not random: actives were taken first. Their share in the collection is about 12%.
BAZ2B block – inhibitors of human BAZ2B bromodomain; Q9UIF8; AlphaScreen BAZ2B-H3K14Ac peptide displacement; Potency, µM (highest dose often 114 µM), for inactives: at the highest dose activity change, negative = inhibition, actives largely listed as inhibitors; hit rate 4.4% among 360,000; note: potency is the fitted concentration of half-maximal effect; % is set by controls: 0 for no effect and ±100 for the full control effect; nearly all actives have a fitted effect of over 60% in size
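Inhibition is scored as reduced AlphaScreen emission. The BAZ2B/b-H3(5-23)K14Ac complex (50 nM each) in PBS pH 7.4, 0.01% Tween-20 meets compound (up to 110 uM) for 30 min at RT before bead addition.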
PI5P4K alpha inh – inhibitors of human PI5P4K alpha; hit rate 1.2% among 330,000; AID 652105; P48426; PI5P4Kalpha enzyme, ADP-Glo luminescence, 60 min; stronger effect = lower value; max response, %; active = max response of -50% or lower; inconclusive = between -30% and -50%; inactive = -30% or higher; note: value at the top dose of about 77 µM; % is set by controls: 0 for no effect and ±100 for the full control effect
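Enzyme plus substrate dispensed, test compounds pinned in, then ATP (5 microM final) added. After 60 min at RT, ADP-Glo reagent 1 for 45 min and reagent 2 for 30 min preceded luminescence imaging.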
PLK1 PBD inh – PLK1 (human) polo-box domain binding inhibition; P53350; Plk1 PBD binding of FITC phosphopeptide, fluorescence polarization; AID 720504; Potency, µM, without a hit: max response, negative = inhibition, hits mostly inhibitors; hit rate 2.8% among 360,000; note: potency is the fitted concentration of half-maximal effect; series mostly up to about 57 µM; % is set by controls: 0 for no effect and ±100 for the full control effect; nearly all actives have a fitted effect of over 65% in size
JMJD2A Tudor – inhibitors of human JMJD2A Tudor domain; O75164; AlphaScreen JMJD2A-Tudor / H3K4me3 peptide binding; Potency, µM (highest dose often 114 µM), without a hit: at the top dose activity change, negative = inhibition, actives largely listed as inhibitors; hit rate 4.4% among 390,000; note: potency is the fitted concentration of half-maximal effect; % is set by controls: 0 for no effect and ±100 for the full control effect; nearly all actives have a fitted effect of over 50% in size
G9a inh – G9a (human) methyltransferase inhibition | G9a H3K9 monomethylation, AlphaScreen, 2 h | AID 504332 | Q96KQ7 | Potency, µM (top dose mostly 102 µM), for inactives: top-dose activity, negative = inhibition, most hits filed as inhibitors | hit rate 8.8% among 350,000; note: potency is the fitted concentration of half-maximal effect; % is set by controls: 0 for no effect and ±100 for the full control effect; nearly all actives have a fitted effect of over 75% in size
Target sequence (Q96KQ7 913-1193 limits assumed): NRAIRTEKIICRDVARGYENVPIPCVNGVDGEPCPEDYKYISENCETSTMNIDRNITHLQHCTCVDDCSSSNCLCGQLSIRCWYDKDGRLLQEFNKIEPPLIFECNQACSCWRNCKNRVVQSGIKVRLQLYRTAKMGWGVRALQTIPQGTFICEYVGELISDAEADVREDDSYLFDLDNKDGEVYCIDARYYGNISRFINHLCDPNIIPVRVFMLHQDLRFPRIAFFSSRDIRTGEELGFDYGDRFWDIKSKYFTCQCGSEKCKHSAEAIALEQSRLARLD
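Methyltransferase reactions run at room temperature for 2 h (20 nM enzyme, 500 nM biotin-H3K9 peptide, 20 uM SAM) after a 15 min compound preincubation; product detected by AlphaScreen beads and anti-H3K9me1 antibody.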
HP1b chromo inh – inhibitors of HP1-beta chromodomain binding to methylated histone tails. Potency, µM (titrated, usually from 114 µM), for the others: top-dose activity change, negative = inhibition, usual class: inhibitors. hit rate 0.56% among 390,000. P83916. AlphaScreen HP1-beta / biotin-H3K9me3 peptide binding; note: potency is the fitted concentration of half-maximal effect; nearly all actives have a fitted effect of over 70% in size
Target sequence (P83916 whole entry, looked up): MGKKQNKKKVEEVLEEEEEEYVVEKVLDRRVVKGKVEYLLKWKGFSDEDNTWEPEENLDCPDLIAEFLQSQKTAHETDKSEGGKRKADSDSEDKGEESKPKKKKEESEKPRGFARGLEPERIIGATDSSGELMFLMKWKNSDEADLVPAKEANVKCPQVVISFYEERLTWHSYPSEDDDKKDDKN
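Compound inhibition of the preformed complex between 50 nM HP1-beta and 50 nM biotinylated H3K9me3 peptide was read by AlphaScreen. Buffer was PBS pH 7.4 with 0.01% Tween-20. Incubations ran 30 min at room temperature, with 10 ug/mL donor/acceptor beads.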
* hit, by the source's call; ? = inconclusive; · = no result given; [ ] = dose if it differs, or a comment. Unless noted, calls come from the whole dose curve; as a rule, active = well fitted curve in the direction sought with a large enough effect; inconclusive = small, poorly fitted or top-dose-only effect, or another doubt; inactive = no such curve, though single readings can be large; an effect the other way counts as inactive or inconclusive.

SMILES	BAZ2B block	PI5P4K alpha inh	PLK1 PBD inh	JMJD2A Tudor	G9a inh	HP1b chromo inh
CCOC(=O)Cc1csc(NC(=O)CCCc2ccccc2)n1	-38%	7	0%	-27%	50µM*	31%
O=C(NNC(=O)c1ccc(Br)o1)c1ccc(NC(=O)c2ccccc2)cc1	?	-3	-2%	-14%	-44%	34%
Cc1c(C(=O)Nc2ccc(Cl)cc2)c2ccccn2c1CCc1ccncc1	-33%	2	-10%	-21%	14µM*	19%
O=C(CCNC(=O)c1ccc(Br)o1)NCc1ccc(Cl)cc1	-3%	·	-3%	-7%	-5%	33%
COc1ccc(Cl)cc1C(=O)CSc1nc(N)cc(N)n1	5%	-10	?	?	50µM*	24%
CCCCC(=O)NC(c1cccc([N+](=O)[O-])c1)c1c(OC(C)=O)ccc2ccccc12 (stereo not given)	?	3	-1%	-24%	-51%[59 µM]	-1%
COc1ccc(-c2csc3ncnc(N4CCN(Cc5ccccc5)CC4)c23)cc1	?	-3	0%	-26%	-17%	13%
O=C(COc1ccc(Br)cc1Cl)N1CCN(c2ncccn2)CC1	13%	-5	-8%	-19%	-1%[2.33 µM]	28%
CCc1nc2ccc(C(=O)NCc3cccs3)cn2c1N(C)Cc1nccs1	·	-2	-7%	·	·	·
Cc1ccc(S(=O)(=O)N2CC3C(=O)C[C@@H](c4ccccc4)N(S(=O)(=O)c4ccc(CCCOCCOCCNC(=O)OC(C)(C)C)cc4)C3CC2c2ccccc2)cc1 (stereo not given in full)	·	6	-8%	·	·	·
CCSc1nnc2n1C(C)(C)Cc1ccccc1-2	-7%	3	-11%	-4%	-45%[59 µM]	37%
COc1ccc(/C=C(/C#N)C(=O)Nc2ccccc2C)cc1C(=O)O	-8%	0	-3%	-27%	21%[59 µM]	27%
Cc1ccc(C(=O)OCC(=O)N2CCCCCC2)c(O)c1	3%	0	-12%	2%	29%[12.7 µM]	32%
N#Cc1nc(NCCCO)nc(Nc2ccccc2)n1	·	·	·	-24%	·	·
O=C1C(=O)N(Cc2ccco2)C(c2cccs2)/C1=C(\O)c1cccc([N+](=O)[O-])c1 (stereo not given)	-30%	-79*	-6%	-19%	24%[59 µM]	32%
Cc1ccccc1OCC(=O)OCC(=O)Nc1ncc(Cl)c(C)c1Cl	56µM*	-19	-26%	?	15%[2.33 µM]	5%
Cc1ccc(CNC(=O)c2cn(C3CCCCC3)c(=O)c3c2c2ccccc2n3C)o1	-32%	-16	?	-34%	50µM*	-2%
CC[C@]12c3[nH]c4cc(-c5ccco5)ccc4c3CCN1C(=O)[C@@H](CC(=O)NCCC1=CCCCC1)C[C@@H]2C(=O)N1CCN(C(=O)C2CC2)CC1	·	?	21µM*	?	·	7%
O=C1CSC(=S)N1/N=C/c1cccc(C(F)(F)F)c1	-14%	-29	-20%	?	?	-9%
CC(C)C[C@@H](CN)NC(=O)c1nc[nH]c1C(=O)N[C@@H](CC(C)C)C(=O)CNC[C@H](C)NC(=O)c1nc[nH]c1C(=O)N[C@@H](CC(=O)O)C(=O)O	·	-9	-23%	79µM*	·	54%
Cc1ccc(OCc2cc(C(=O)N(C)C3CCCc4ccccc43)no2)cc1C (stereo not given)	·	24	-11%	·	·	·
COC(=O)c1ccc(N=Nc2c(C)[nH]n(-c3ccccc3)c2=O)cc1	?	5	-12%	?	8.9µM*	?
Cc1nc2c(-c3ccccc3)c(C)[nH]n2c(=O)c1Cc1ccc(C(C)C)cc1	-30%	·	·	-18%	39%[59 µM]	49%
Cc1ccc(C(=O)Nc2nc3nc(-c4ccccc4)cc(=O)n3[nH]2)cc1	?	-12	-15%	-2%	?	64%
CCN(CC)CCNC(=O)c1ccccc1N	-4%	0	1%	4%	-5%[59 µM]	32%
SMILES	BAZ2B block	PI5P4K alpha inh	PLK1 PBD inh	JMJD2A Tudor	G9a inh	HP1b chromo inh
N#CCCn1cc(/C=N/O)c(-c2ccc(-c3ccccc3)cc2)n1	-1%	0	-8%	-9%	-9%[59 µM]	13%
COC(=O)c1ccc(C2Nc3cccc4cccc(c34)N2)cc1	35µM*	?	-12%	20µM*	28µM*	45µM*
COc1ccc2c(c1)nc(NCCO)n2C	-4%	4	-4%	-6%[57.1 µM]	-17%	32%
Cc1ccc(S(=O)(=O)NC(CC(=O)NC2CCCC2)c2ccco2)cc1 (stereo not given)	0%	2	-3%	-7%	8%[59 µM]	23%
Cc1ccccc1CNC(=O)CN1CCSc2ccccc21	?	·	·	?	-32%[59 µM]	-3%[57 µM]
COc1ccc(OC(=O)c2nc(SCc3ccccc3C)ncc2Cl)cc1	25%	·	·	3%	44%[59 µM]	65%
CCn1c(NCc2ccc(OC)c(OC)c2)nc2ccccc21	-2%	·	·	-4%	-42%[59 µM]	29%
CC(=O)Nc1ccc(C(=O)N2CCCC(c3cc(C(=O)Nc4ccccc4)no3)C2)cc1 (stereo not given)	·	0	1%	·	·	·
COc1ccc(OC)c(CN2CCCCCC2)c1	79µM*	-1	-9%	14µM*	45µM*	?
OC(c1ccccc1)(c1ccccc1)C1CCN(C(=S)Nc2ccc(F)cc2)CC1	·	-4	-2%	-36%	·	16%
O=C(Nc1cccc([N+](=O)[O-])c1)Nc1cccs1	?	0	-17%	?	40µM*	-8%
CC(C)(C)C(=O)N1CCn2c1nc1ccccc12	56µM*	3	0%	-14%	21%	-3%
CCN1CCN(C(=O)Nc2cc(Cl)ccc2OC)CC1	-15%	4	-2%	-5%	50µM*	19%
COc1ccc(-c2csc(NC(C)=O)n2)cc1OC	-13%	-8	27µM*	56µM*	-14%[59 µM]	-18%
CCOc1ccc(/C=C/C2=Cc3c(sc(NC(=O)CSc4n[nH]c(N)n4)c3C#N)C(C)(C)C2)cc1	40µM*	·	-16%	?	?	-30%
CS(=O)(=O)c1ccc(S(=O)CC(=O)Oc2ccc(Cl)cc2)c([N+](=O)[O-])c1 (stereo not given)	-2%	-9	3µM*	-5%	6.3µM*	9%
COc1cccc(CNC(=O)COC(=O)c2cc([N+](=O)[O-])ccc2N2CCCC2)c1	-10%	-4	0%	-25%	9%[12.7 µM]	-2%
O=C(c1ccc(Cl)cc1)N1CCN(c2ccc(F)cc2)CC1	6%	-1	0%	-11%	10%[59 µM]	28%
COCCn1c(SCc2cc(=O)n3ccsc3n2)nnc1-c1ccncc1	-16%	2	24µM*	40µM*	2%[59 µM]	6%
